Screening results: PubChem BioAssay, several laboratories
TMEM16A act = mouse TMEM16A channel activation, primary screen; HEK293 TMEM16A/YFP-H148Q/I152L, iodide quench fluorescence; active compounds read low; B-score at 10 µM; hit rate 0.3% among 340,000; AID 623877;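 active = fluorescence-ratio B-score plate-corrected deviation score at least 3 library SD below zero, with starting fluorescence score within 5 deviations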;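 also: channel opened by trigger with iodide after compound preincubation; score built on the fluorescence ratio of max minus min over baseline; more negative score means more quench and so TMEM16A activation or potentiation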
MEKK2mut PB1 HTS = signal of MEK5 binding to mutant human MEKK2 PB1 domain | bead flow cytometry, Alexa488-MEK5 binding to MEKK2 mutant | percent response, % at 10 µM | hit rate 0.35% among 290,000; in the data active = percent response above about 24%, passing the limit was not always enough
NTR1 ag = agonists of human neurotensin receptor NTR1; P30989; NTR1-U2OS beta-arrestin-GFP spot imaging, agonist mode; activation, % at 20 µM; hit rate 0.17% among 330,000;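 active = activation at or above 40% of the spot to cytoplasm intensity ratio, with at least 20 cells analyzed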;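 also: 0% = DMSO without peptide and 100% = 100 nM NTR1 peptide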
MEKK3 PB1 HTS = MEKK3-MEK5 PB1 interaction, increase or decrease; Q99759; bead-based flow cytometry, Alexa488-MEK5 binding to MEKK3; actives lie on both sides; 0 = blocked by unlabeled MEK5, 100 = vehicle; binding response (% of control), % at 10 µM; hit rate 1.4% among 290,000; AID 1529;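 active = binding response more than 3 SD above or below the average of its plate-row segment, actives on both sides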;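 also: Alexa488 bead fluorescence after subtracting the streptavidin-only scavenger bead signal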
Target sequence (Q99759 whole entry, looked up): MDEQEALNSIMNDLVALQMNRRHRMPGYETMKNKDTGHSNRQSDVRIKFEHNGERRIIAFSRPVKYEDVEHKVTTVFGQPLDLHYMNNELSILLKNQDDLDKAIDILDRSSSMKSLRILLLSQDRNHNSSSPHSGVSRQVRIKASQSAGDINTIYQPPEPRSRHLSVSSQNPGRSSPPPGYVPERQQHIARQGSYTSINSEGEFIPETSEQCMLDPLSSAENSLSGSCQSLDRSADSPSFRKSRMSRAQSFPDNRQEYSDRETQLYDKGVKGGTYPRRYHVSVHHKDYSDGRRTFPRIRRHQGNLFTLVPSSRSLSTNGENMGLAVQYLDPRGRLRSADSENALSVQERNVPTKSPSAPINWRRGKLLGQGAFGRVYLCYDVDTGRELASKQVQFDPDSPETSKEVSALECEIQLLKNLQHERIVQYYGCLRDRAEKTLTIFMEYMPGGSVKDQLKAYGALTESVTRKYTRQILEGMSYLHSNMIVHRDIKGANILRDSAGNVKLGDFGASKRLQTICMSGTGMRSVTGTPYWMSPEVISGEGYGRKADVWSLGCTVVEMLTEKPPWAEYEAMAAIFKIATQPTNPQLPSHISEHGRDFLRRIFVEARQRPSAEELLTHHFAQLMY
TMEM16A inh = inhibitors of mouse TMEM16A calcium-activated chloride channel. Q8BHY3. HEK293 TMEM16A/YFP iodide influx fluorescence, ionomycin. normalized B-score (activity score, 25-100; higher = stronger inhibition) at 10 µM. hit rate 1.2% among 310,000;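 active = ratio plate-corrected score three or more library SD toward inhibition, starting fluorescence score within five deviations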;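 also: score derived from kinetic fluorescence span divided by baseline fluorescence per well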
MEKK2 WT-MEK5 = raises or lowers MEK5 binding to wildtype human MEKK2 PB1 domain. Q9Y2U5. bead flow cytometry, Alexa488-MEK5 binding to MEKK2 WT; actives lie on both sides. binding response (% of control), % at 10 µM. hit rate 1.1% among 290,000. AID 1531; in the data active = binding response below about 67% or above about 130%
MEKK2wt confirm = raises or lowers MEK5 binding to wildtype human MEKK2, retest; bead flow cytometry, Alexa488-MEK5 binding to MEKK2 WT; actives lie on both sides; shares compounds with MEKK3 PB1 HTS; binding response (% of control), % at 10 µM; hit rate 2.4% among 5,900; AID 1892; in the data active = binding response below about 16% or above about 210%; inactive = in between
MEKK2mut-MEK5 = signal of MEK5 binding to mutant human MEKK2, retest; AID 1893; shares compounds with MEKK3 PB1 HTS; percent response, % at 10 µM; bead flow cytometry, Alexa488-MEK5 binding to MEKK2 mutant; hit rate 2% among 5,900; in the data active = percent response mostly above about 71%, no sharp cut-off; inactive = mostly below about 38%;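 also: higher means compound restores mutant binding toward wildtype level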
MEKK3-MEK5 inh = confirmation of inhibitors of MEK5 binding to human MEKK3 | shares compounds with MEKK3 PB1 HTS | AID 1894 | hit rate 1.8% among 5,900 | binding response (% of control), % at 10 µM | bead flow cytometry, Alexa488-MEK5 binding to MEKK3; active compounds read low;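 active = binding response below 72% of control, or above a set upper limit, though filed actives all read lower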;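 also: 100% = DMSO only wells and 0% = binding blocked by excess unlabeled MEK5; lower values mean stronger disruption of MEK5 binding to MEKK3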
The depositor's hits bear a star; i = inactive; x = no result shown; [ ] = dose if it differs, or a comment. Shown are actives, neighbours in structure and some others; about 3.4% of the full set was active somewhere.

SMILES	TMEM16A act	MEKK2mut PB1 HTS	NTR1 ag	MEKK3 PB1 HTS	TMEM16A inh	MEKK2 WT-MEK5	MEKK2wt confirm	MEKK2mut-MEK5	MEKK3-MEK5 inh
Cc1ccc(NC(=O)c2cccc(S(=O)(=O)N3CCc4ccccc4C3)c2)nc1	i	x	3	x	i	x	x	x	x
C=C(C)c1cccc(C(C)(C)NC(=O)NCc2ccc(OC)c(OC)c2)c1	i	5	-1	104	i	102	x	x	x
COc1ccc(OC)c(N2Cc3cc(C)c(C)cc3C2)c1	i	-27	3	8.0*[inhibitor]	i	10*[inhibitor]	91	-5	98
Nc1ccc2nc(-c3cccc(-c4nc5ccc(N)cc5[nH]4)n3)[nH]c2c1	i	-13	1	79*[inhibitor]	i	77	96	-2	77
Cc1ccc(S(=O)(=O)N2[C@@H](c3cccc(Cl)c3)C(C(=O)O)=CC[C@H]2c2ccc(Cl)cc2)cc1	i	x	17	x	100*	x	x	x	x
COc1cc(OC)c(OC)cc1CNC(=O)c1ccc(S(=O)(=O)N2CCCCC2)cc1	i	x	0	x	x	x	x	x	x
CCCOC(=O)CSc1nnc(-c2cc(OC)c(OC)c(OC)c2)o1	i	4	0	106	i	109	x	x	x
O=C(/C=C/c1ccccc1Cl)c1ccc(O)cc1	i	10	2	112	i	95	x	x	x
Clc1ccc(-n2cc(COCc3ccccc3)nn2)cc1	i	-1	-1	88	i	93	x	x	x
CCC(C(=O)NC(C)(C)C)N(Cc1cccs1)C(=O)CNS(=O)(=O)c1ccccc1 (centres undefined)	i	29	-1	132*	i	118	97	-8	100
CCN(C(=O)COC(=O)C1CCN(S(=O)(=O)c2cccs2)CC1)c1ccccc1	i	-7	0	98	i	93	x	x	x
CCOC(=O)Cc1c(C)nc2c(-c3ccc(Cl)cc3)c(C)nn2c1C	-4.8*	-34	-1	0.0*[inhibitor]	i	x	90	-10	89
O=C(CC1C(=O)NCCN1Cc1ccc(-c2ccccc2)cc1)NCCCn1ccnc1 (centres undefined)	i	1	-1	109	i	114	x	x	x
Cc1cc2oc(=O)cc(CSc3nnc(-c4cccs4)o3)c2cc1C(C)C	i	0	1	134*	i	99	96	-3	101
CC(=O)Nc1ccc(NC(=S)NC(=O)/C=C/c2ccco2)cc1	i	-12	-2	40*[inhibitor]	i	16*[inhibitor]	101	-2	100
COc1ccc(C(CC(=O)N2CCCCC2)c2c(OC)cc(OC)c3ccc(=O)oc23)cc1 (centres undefined)	i	0	-6	101	i	89	x	x	x
Cc1occc1C(=O)NNC(=O)c1ccc(F)cc1	i	-17	-1	0.0*[inhibitor]	i	-1.0*[inhibitor]	104	2	103
NC(=O)CC(NC(=O)c1cccc(Br)c1)c1ccc(N2CCC(Br)CC2)c([N+](=O)[O-])c1 (centres undefined)	i	-5	0	94	i	90	x	x	x
Cn1c(NCc2ccco2)nc2ccccc21	i	-22	0	16*[inhibitor]	i	25*[inhibitor]	110	15	113
C#CCOCCOCCOCCNc1nc(N2CCN(C(=O)[C@H](CCCCN)n3cc([C@@H](N)CO)nn3)CC2)nc(N2CCN(C(=O)[C@H](Cc3cc4ccccc4[nH]3)n3cc([C@@H](N)CO)nn3)CC2)n1	x	1	4	107	i	139*	114	8	102
O=C(NCc1ccc2c(c1)OCO2)c1cc(-c2ccccn2)nc2ccccc12	i	-2	1	82	i	85	x	x	x
O=C(NC(=S)N1CCOCC1)C12CC3CCC(CC(C3)C1)C2	i	10	2	100	i	110	x	x	x
CCN(C(=O)CSc1nncn1-c1ccccc1)c1c(N)n(Cc2ccccc2)c(=O)[nH]c1=O	i	-2	0	63*[inhibitor]	i	89	102	-3	103
CN(Cc1ccccc1)C(=O)CSc1n[nH]c(N)n1	i	13	0	106	i	104	x	x	x
O=C(O)c1ccc(N=Nc2c(O)[nH]c3cc(Cl)ccc23)cc1	i	7	1	103	i	99	x	x	x
SMILES	TMEM16A act	MEKK2mut PB1 HTS	NTR1 ag	MEKK3 PB1 HTS	TMEM16A inh	MEKK2 WT-MEK5	MEKK2wt confirm	MEKK2mut-MEK5	MEKK3-MEK5 inh
CCCN(CC(=O)Nc1ccccc1OC)C(=O)CCC(=O)c1ccc(Cl)s1	i	x	3	x	x	x	x	x	x
CCN1CCN(Cc2ccc(NC(=O)c3cc(NC(=O)c4cc5cccc(OC)c5o4)cc(OC)c3)cc2C(F)(F)F)CC1	i	158*	6	124*	i	148*	251*	93*	111
COc1ccc(CC(=O)Oc2ccc(C)cc2Br)cc1OC	i	2	3	102	i	107	x	x	x
Cc1ccc(C)c(NC(=O)c2cc(-c3ccccc3)nn2-c2ccccc2)c1	i	-1	5	60*[inhibitor]	i	96	110	6	103
COCCN(C(=S)Nc1ccc(OC)cc1)C1CCN(C(C)C)CC1	i	1	1	134*	i	109	100	7	105
CCC1CCCCN1C(=O)COC(=O)CN(C)S(=O)(=O)c1ccc(NC(C)=O)cc1 (centres undefined)	i	x	1	x	i	x	x	x	x
Oc1ccc(Br)cc1CNc1cnc2ccccc2c1	i	-2	6	103	i	98	x	x	x
CCOC(=O)c1c(Cl)c(C)nn1-c1nc(OC)cc(OC)n1	i	-1	6	92	i	92	x	x	x
COc1ccc(CNCCC(c2ccc(OC(C)C)cc2)c2ccccc2OC)cc1OC (centres undefined)	i	28*	20	112	i	156*	148	27	112
COc1ccc(/C=N/OC(=O)Nc2ccccc2OC)cc1	i	-1	1	113	i	106	x	x	x
